Source: PubChem BioAssay (Tox21)
A number with no mark means an inactive call. Results filed as inconclusive are left out. Where a call stands in place of a potency, no number is given. The source made the active and inactive calls. Unless noted, calls come from the whole dose curve; as a rule, active = well fitted curve in the direction sought with a large enough effect in the repeat runs; inconclusive = weak or mixed curves; inactive = no such curve, though single readings can be large; an effect the other way counts as inactive or inconclusive.

Legend:
[1] = qHTS assay to identify small molecule agonists of H2AX (AID 1224845; active = well fitted activation curve with a large enough effect in the signal ratio in the repeat runs, not every such curve was filed as active; the % refers to the signal ratio)
In short: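 Wild-type CHO-K1 cells plated overnight, then exposed 3 hr at 37C to compounds at 15 concentrations (0.76% DMSO). Lysed, then HTRF anti-pH2AX(S139)-cryptate/anti-H2AX-d2 detection after 24 hr at room temperature; emissions 665 and 620 nm.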

[2] = qHTS assay to identify small molecule agonists of the hypoxia (HIF-1) signaling pathway (AID 1224846; active = well fitted activation curve with a large enough effect in the signal ratio in the repeat runs, not every such curve was filed as active; the % refers to the signal ratio)
In short: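 Compounds added to ME-180 cells carrying hypoxia-response-element beta-lactamase reporter (0.5% dialyzed FBS, 5 h preplating), 17 h at 37C; agonist activity detected by CCF4-AM B/G FRET read-out.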

[3] = qHTS assay to identify small molecule antagonists of the estrogen related receptor (ERR) signaling pathway from Tox21 library (AID 1224848); note: nearly all actives have a fitted effect of over 50% in size; note: potency is the fitted concentration of half-maximal effect
In short: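 Tox21 10K compounds in DMSO tested for ERR pathway antagonism in NTP's ERR cell line; 18 h, 37 C exposure; ONE-Glo luminescence.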

[4] = qHTS assay to identify small molecule agonists of the estrogen related receptor (ERR) signaling pathway from Tox21 library (AID 1224849; calls by dose curve; note: nearly all actives have a fitted effect of over 15% in size); conditions: ERR reporter cell line, ONE-Glo luciferase, 18 h; at 92.4 µM (top of the series) unless noted
In short: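 Luminescent agonist read-out (One-Glo, 30-minute room-temperature incubation) following 18-hour compound treatment at 37 C of the ERR cell line, which had been plated 6 hours before dosing.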

[5] = qHTS RealTime-Glo MT Cell Viability Assay in HepG2 cells - 24 hour (AID 1224867); note: nearly all actives have a fitted effect of over 50% in size; note: potency is the fitted concentration of half-maximal effect
In short: (§1)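 Cell number in HepG2 cultures estimated from NanoLuc luminescence generated by metabolic reduction of a prosubstrate by living cells. The homogeneous, nonlytic format allowed repeated reads at 0, 8, 16, 24, 32 and 40 h of compound exposure.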

[6] = A CellTox Green Cytotoxicity Assay to monitor cytotoxicity in HEK293 cells - 0 hour (AID 1224869); note: nearly all actives have a fitted effect of over 50% in size
In short: (§2)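 Fluorescence from a DNA-binding dye excluded by viable cells was measured repeatedly in the same HEK293 wells (600 cells/well) during continuous compound exposure at 37 C. Each assay gives one read point: 0, 8, 16, 24, 32 or 40 h.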

[7] = qHTS RealTime-Glo MT Cell Viability Assay in HepG2 cells - 40 hour (AID 1224870); note: nearly all actives have a fitted effect of over 50% in size; note: potency is the fitted concentration of half-maximal effect
In short: (§3)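 HepG2 cells mixed with RealTime-Glo MT reagents (NanoLuc plus cell-permeant prosubstrate) were seeded at 600 cells/well, incubated 5 h at 37 C/5% CO2, then pinned with compounds in DMSO; nonlytic luminescence tracked viability during 40 h treatment.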

[8] = A CellTox Green Cytotoxicity Assay to monitor cytotoxicity in HEK293 cells - 40 hour (AID 1224871); note: nearly all actives have a fitted effect of over 45% in size; note: potency is the fitted concentration of half-maximal effect
In short: as §2

[9] = qHTS RealTime-Glo MT Cell Viability Assay in HEK293 cells - 16 hour (AID 1224872); note: nearly all actives have a fitted effect of over 50% in size; note: potency is the fitted concentration of half-maximal effect
In short: (§4)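 Homogeneous bioluminescent viability format in HEK293 cells (600 cells/well). Following 5 h at 37 C/5% CO2, 23 nL compound was pintooled; the signal was measured repeatedly during 40 h incubation.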

[10] = qHTS RealTime-Glo MT Cell Viability Assay in HepG2 cells - 8 hour (AID 1224873); note: nearly all actives have a fitted effect of over 55% in size; note: potency is the fitted concentration of half-maximal effect
In short: as §3

[11] = qHTS RealTime-Glo MT Cell Viability Assay in HEK293 cells - 40 hour (AID 1224874); conditions: RealTime-Glo luminescence; max response: stronger effect = lower value; note: nearly all actives have a fitted effect of over 50% in size; note: potency is the fitted concentration of half-maximal effect
In short: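 Luminescence, which tracks viable cell number through reduction of the prosubstrate to a NanoLuc substrate, was read over continuous 37 C culture. Cells (600/well) were premixed with reagent and rested 5 h before 23 nL of compound in DMSO was pinned.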

[12] = A CellTox Green Cytotoxicity Assay to monitor cytotoxicity in HepG2 cells - 16 hour (AID 1224876); note: nearly all actives have a fitted effect of over 45% in size; note: potency is the fitted concentration of half-maximal effect
In short: (§5)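 Real-time cytotoxicity: fluorescence of a cell-impermeant cyanine dye binding DNA of dead HepG2 cells, measured repeatedly (0–40 h) during compound exposure at 37 C. Cells seeded 600/well with reagent, dosed after 5 h.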

[13] = qHTS RealTime-Glo MT Cell Viability Assay in HepG2 cells - 32 hour (AID 1224877); note: nearly all actives have a fitted effect of over 55% in size; note: potency is the fitted concentration of half-maximal effect
In short: as §1

[14] = A CellTox Green Cytotoxicity Assay to monitor cytotoxicity in HepG2 cells - 24 hour (AID 1224878); note: nearly all actives have a fitted effect of over 45% in size; note: potency is the fitted concentration of half-maximal effect
In short: as §5

[15] = A CellTox Green Cytotoxicity Assay to monitor cytotoxicity in HepG2 cells - 40 hour (AID 1224879); note: nearly all actives have a fitted effect of over 40% in size; note: potency is the fitted concentration of half-maximal effect
In short: as §5

[16] = qHTS assay to identify small molecule agonists of the hypoxia (HIF-1) signaling pathway - cell viability counter screen (AID 1224844; calls by dose curve; note: nearly all actives have a fitted effect of over 50% in size; note: potency is the fitted concentration of half-maximal effect)
In short: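 Cytotoxicity measured by CellTiter-Glo ATP luminescence in the wells also read for beta-lactamase signal. Cells were HRE-bla ME-180 (2,000/well, 0.5% dialyzed FBS), exposed to compounds for 17 h at 37C.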

[17] = qHTS RealTime-Glo MT Cell Viability Assay in HEK293 cells - 32 hour (AID 1224868); note: nearly all actives have a fitted effect of over 50% in size; note: potency is the fitted concentration of half-maximal effect
In short: as §4

[18] = A CellTox Green Cytotoxicity Assay to monitor cytotoxicity in HEK293 cells - 24 hour (AID 1224875); note: nearly all actives have a fitted effect of over 45% in size; note: potency is the fitted concentration of half-maximal effect
In short: as §2

[19] = qHTS assay to identify small molecule agonists of H2AX - cell viability counter screen (AID 1224847; calls by dose curve; note: nearly all actives have a fitted effect of over 30% in size; note: potency is the fitted concentration of half-maximal effect)
In short: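 After overnight plating of 1000 CHO-K1 cells per well, a 15-concentration compound series was applied for 3 hr at 37C. Luminescence from CellTiter-Glo, read following 30 min at room temperature, reflected cell viability.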

Compound	Potency [1]	outcome [2]	Potency [3]	activity change, positive = activation [4]	Potency [5]	Potency [6]	Potency [7]	Potency [8]	Potency [9]	Potency [10]	max response [11] [%]	Potency [12]	Potency [13]	Potency [14]	Potency [15]	Potency [16]	Potency [17]	Potency [18]	Potency [11]	Potency [19]
Cc1ccc(/C=N/n2c(-c3ccccc3)csc2=S)cc1	inactive	inactive	inactive	4.75% [at 42.5 µM]	inactive	inactive	inactive	inactive	inactive	inactive	-0.419	inactive	inactive	inactive	inactive	–	–	–	–	–
O=C(C(=O)c1ccccc1)c1ccccc1	–	–	inactive	5.83%	inactive	inactive	inactive	–	inactive	–	3.7	inactive	inactive	inactive	inactive	inactive	inactive	inactive	–	–
Nc1c(I)cc(I)c(C(=O)N(CCC(=O)O)c2ccccc2)c1I	–	inactive	–	–	inactive	inactive	inactive	inactive	inactive	inactive	–	inactive	inactive	inactive	inactive	inactive	inactive	inactive	–	–
COc1ccccc1N=Nc1c(S(=O)(=O)O)cc2cc(S(=O)(=O)O)cc(NC(C)=O)c2c1O	–	inactive	–	-27.5%	inactive	inactive	inactive	inactive	inactive	–	–	inactive	inactive	inactive	inactive	inactive	–	inactive	–	–
CC[C@@H]([C@H](C)O)n1ncn(-c2ccc(N3CCN(c4ccc(OC[C@@H]5CO[C@@](Cn6cncn6)(c6ccc(F)cc6F)C5)cc4)CC3)cc2)c1=O	inactive	–	–	–	–	inactive	–	–	5.35 µM (active)	–	–	inactive	–	inactive	inactive	–	3.01 µM (active)	inactive	5.35 µM (active)	–
CCCOCCOCCO	–	–	–	–	inactive	inactive	inactive	inactive	inactive	inactive	2.29	inactive	inactive	inactive	inactive	inactive	inactive	inactive	–	inactive
CCOC(=O)C(C)Oc1ccc(Oc2nc3ccc(Cl)cc3o2)cc1 (configuration not stated)	–	–	inactive	-11.6%	–	–	–	inactive	21.9 µM (active)	–	–	inactive	–	inactive	inactive	inactive	49 µM (active)	inactive	–	inactive
CO[C@H]1C=CO[C@@]2(C)Oc3c(C)c(O)c4c(O)c(c5c(c4c3C2=O)=NC2(CCN(CC(C)C)CC2)N=5)NC(=O)/C(C)=C\C=C/[C@H](C)[C@H](O)[C@@H](C)[C@@H](O)[C@@H](C)[C@H](OC(C)=O)[C@@H]1C	–	inactive	30 µM (active)	-63.3%	–	inactive	inactive	inactive	42.7 µM (active)	–	–	inactive	–	–	47.9 µM (active)	–	38.1 µM (active)	inactive	38.1 µM (active)	–
CC(C)(C)C(=O)C(Oc1ccc(Cl)cc1)n1ccnc1 (configuration not stated)	inactive	inactive	–	-21.7% [at 42.5 µM]	inactive	–	inactive	inactive	inactive	–	–	inactive	inactive	inactive	inactive	–	–	inactive	–	inactive
O=C(O)c1cccnc1C(=O)O	–	–	–	–	inactive	inactive	inactive	inactive	inactive	inactive	-1.78	inactive	inactive	inactive	inactive	inactive	inactive	inactive	–	inactive
COc1cc2c(N3CCN(C(=O)Nc4ccc(OC(C)C)cc4)CC3)ncnc2cc1OCCCN1CCCCC1	inactive	–	–	-32.4% [at 42.5 µM]	inactive	inactive	–	–	–	inactive	–	inactive	inactive	–	26.8 µM (active)	–	9.52 µM (active)	inactive	9.52 µM (active)	inactive
CCCCCCCC/C=C\CCCCCCCC(=O)OC(CO)CO	–	inactive	–	–	inactive	inactive	inactive	inactive	inactive	inactive	–	inactive	inactive	inactive	inactive	inactive	inactive	inactive	–	inactive
CN(C)CCOC1=Cc2ccccc2Sc2ccc(Cl)cc21	inactive	inactive	–	-11.9% [at 42.5 µM]	–	inactive	–	–	inactive	–	–	–	21.3 µM (active)	23.9 µM (active)	23.9 µM (active)	–	inactive	inactive	–	inactive
O=C(O)c1ccc(CO)o1	–	inactive	–	–	inactive	inactive	inactive	inactive	inactive	inactive	-0.778	inactive	inactive	inactive	inactive	inactive	inactive	inactive	–	inactive
CN1CCN(CCCN2c3ccccc3Sc3ccc(S(=O)(=O)N(C)C)cc32)CC1	–	–	26.6 µM (active)	-33.1% [at 42.5 µM]	–	inactive	–	–	–	inactive	–	23.9 µM (active)	–	26.8 µM (active)	26.8 µM (active)	–	–	–	–	–
O=C(O)c1cccc(O)c1	–	inactive	–	–	inactive	inactive	inactive	inactive	inactive	inactive	8.08	inactive	inactive	inactive	inactive	inactive	inactive	inactive	–	inactive

Compound	Potency [1]	outcome [2]	Potency [3]	activity change, positive = activation [4]	Potency [5]	Potency [6]	Potency [7]	Potency [8]	Potency [9]	Potency [10]	max response [11] [%]	Potency [12]	Potency [13]	Potency [14]	Potency [15]	Potency [16]	Potency [17]	Potency [18]	Potency [11]	Potency [19]
C[Si](NC1CCCCC1)(NC1CCCCC1)NC1CCCCC1	–	–	–	–	inactive	inactive	inactive	inactive	inactive	inactive	-24.6	inactive	inactive	inactive	inactive	19.5 µM (active)	inactive	inactive	–	inactive
CO[C@@]12[C@H](COC(N)=O)C3=C(C(=O)C(C)=C(N)C3=O)N1C[C@@H]1N[C@@H]12	–	–	8.41 µM (active)	-55.2% [at 42.5 µM]	6.01 µM (active)	inactive	5.35 µM (active)	–	inactive	1.34 µM (active)	–	–	5.35 µM (active)	8.49 µM (active)	6.74 µM (active)	9.52 µM (active)	0.848 µM (active)	inactive	0.674 µM (active)	inactive
COc1ccc(C(=O)c2cccc(O)c2)c(OC)c1	–	inactive	–	–	inactive	–	inactive	inactive	inactive	inactive	–	inactive	inactive	inactive	inactive	inactive	inactive	inactive	–	inactive
CCCCC1C(=O)N(c2ccccc2)N(c2ccc(O)cc2)C1=O (configuration not stated)	inactive	inactive	21.1 µM (active)	-65.4% [at 42.5 µM]	–	inactive	23.9 µM (active)	–	–	inactive	–	–	16.9 µM (active)	–	10.7 µM (active)	–	–	–	–	–
COc1cc2ncnc(Nc3ccc(F)c(Cl)c3)c2cc1OCCCN1CCOCC1	inactive	–	13.3 µM (active)	-47.8% [at 42.5 µM]	–	–	26.8 µM (active)	–	9.52 µM (active)	–	–	23.9 µM (active)	23.9 µM (active)	23.9 µM (active)	23.9 µM (active)	–	9.52 µM (active)	–	10.7 µM (active)	55.2 µM (active)
CC1=NN(c2ccc(C(=O)O)cc2)C(=O)C1	–	inactive	–	–	inactive	inactive	inactive	inactive	inactive	inactive	-25.1	inactive	inactive	inactive	inactive	inactive	inactive	inactive	–	–
C/C=C(\C)C(=O)OCCC(C)CCC=C(C)C (configuration not stated)	–	inactive	–	–	inactive	–	inactive	inactive	inactive	inactive	–	inactive	inactive	inactive	inactive	inactive	–	inactive	–	inactive
Brc1cc(-c2ccc(Br)c(Br)c2Br)cc(Br)c1Br	–	–	–	–	inactive	inactive	inactive	inactive	inactive	inactive	4.87	inactive	inactive	inactive	inactive	inactive	inactive	inactive	–	inactive
CC1C2CC(CC2C2CCCC(O)C2)C1(C)C (configuration not stated)	–	–	–	–	inactive	inactive	inactive	49 µM (active)	inactive	–	-15.9	38.9 µM (active)	inactive	43.6 µM (active)	43.6 µM (active)	–	inactive	49 µM (active)	–	89.8 µM (active)
CNCCCC1c2ccccc2C=Cc2ccccc21	inactive	–	–	-23.5% [at 42.5 µM]	21.3 µM (active)	inactive	–	–	inactive	inactive	–	23.9 µM (active)	23.9 µM (active)	23.9 µM (active)	23.9 µM (active)	–	–	–	–	inactive
C[C@@H]1C[C@H]2[C@@H]3CCC4=CC(=O)C=C[C@]4(C)[C@@]3(F)[C@@H](O)C[C@]2(C)[C@@]1(O)C(=O)CO	inactive	–	–	–	inactive	inactive	inactive	–	inactive	inactive	–	inactive	inactive	inactive	inactive	–	inactive	inactive	–	inactive
CC1=CC(O)CC(C)(C)C1 (configuration not stated)	–	inactive	–	1.93%	inactive	inactive	inactive	–	inactive	inactive	8.3	inactive	inactive	inactive	inactive	inactive	inactive	inactive	–	–
C[N+](C)(C)CCOC(N)=O	–	–	–	–	inactive	inactive	inactive	inactive	inactive	inactive	0.438	inactive	inactive	inactive	inactive	inactive	inactive	inactive	–	inactive
c1cc[c]([Bi]([c]2ccccc2)[c]2ccccc2)cc1	–	inactive	61.1 µM (active)	-40.9%	inactive	inactive	inactive	inactive	inactive	inactive	–	inactive	inactive	–	–	inactive	–	inactive	–	–
CCCCN(CCCC)C(=S)SSC(=S)N(CCCC)CCCC	–	–	–	–	inactive	inactive	inactive	–	48.5 µM (active)	–	–	inactive	inactive	inactive	inactive	–	43.2 µM (active)	inactive	–	112 µM (active)
